Laboratory results from ChEMBL document CHEMBL3988442, “University of Dundee, Small-Polar-MMV Screening Library” (2021).

Target: T1, Methionyl-tRNA synthetase, putative (Leishmania donovani (strain BPK282A1)) (UniProt E9BF75)
T1 sequence (whole entry): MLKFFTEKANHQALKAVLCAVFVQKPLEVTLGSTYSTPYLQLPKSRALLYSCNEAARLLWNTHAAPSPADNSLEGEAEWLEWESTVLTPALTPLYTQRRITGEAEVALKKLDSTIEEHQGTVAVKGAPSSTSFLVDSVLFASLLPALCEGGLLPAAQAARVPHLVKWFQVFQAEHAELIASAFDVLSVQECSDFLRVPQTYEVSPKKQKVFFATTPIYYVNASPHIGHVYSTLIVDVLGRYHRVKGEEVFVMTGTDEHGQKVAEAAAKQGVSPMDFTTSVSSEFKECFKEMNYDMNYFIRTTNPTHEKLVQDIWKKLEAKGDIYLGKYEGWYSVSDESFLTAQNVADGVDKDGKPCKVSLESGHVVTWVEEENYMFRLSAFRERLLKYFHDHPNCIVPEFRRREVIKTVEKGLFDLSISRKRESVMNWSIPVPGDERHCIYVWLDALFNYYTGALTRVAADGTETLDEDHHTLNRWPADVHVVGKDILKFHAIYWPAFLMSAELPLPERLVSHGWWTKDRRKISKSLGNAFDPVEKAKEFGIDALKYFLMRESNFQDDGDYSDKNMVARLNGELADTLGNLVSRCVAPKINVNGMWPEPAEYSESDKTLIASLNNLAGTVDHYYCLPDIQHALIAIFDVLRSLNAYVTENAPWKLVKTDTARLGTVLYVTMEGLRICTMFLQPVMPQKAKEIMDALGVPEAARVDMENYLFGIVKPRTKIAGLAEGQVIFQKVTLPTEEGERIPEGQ
Experiment: Leishmania donovani Methionine tRNA synthetase (LdMetRS):v7. Dose response assay
Format: functional
Parameters: conc 80 nM, time 150 minutes

**Q.** For `COCCN1CCN(c2ccc3ccc(C(=O)NC4CC4)cn23)CC1`, which PXC50 (MAX_EFFECT 43.53741497) is on record?
**A.** The PXC50 was < 4.

**Q.** And the PXC50 (MAX_EFFECT 48.22429907)?
**A.** Its PXC50 is < 4.

**Q.** What does the source list for `Cc1sc2nc(-c3cccs3)nc(NCCN3CCOCC3)c2c1C`?
**A.** PXC50 (MAX_EFFECT 8.542713568): < 4; PXC50 (MAX_EFFECT 8.5995086): < 4

**Q.** For `Cc1ccc(-c2ncc(CNc3cnccc3CO)s2)o1`, which PXC50 (MAX_EFFECT 7.511737089) is on record?
**A.** Its PXC50 is < 4.

**Q.** And the PXC50 (MAX_EFFECT 8.703703704)?
**A.** Its PXC50 is < 4.

**Q.** With `CS(=O)(=O)N1CCN(c2ccc3ccc(C(=O)NCCN4CCOCC4)cn23)CC1` as the compound, how does the PXC50 (BOTTOM 1.032447983, HILLSLOPE 3.01577023, MAX_EFFECT 61.72248804, TOP 62.04525005) read?
**A.** The PXC50 was 4.88.

**Q.** What about the PXC50 (BOTTOM -0.949038422, HILLSLOPE 2.220287811, MAX_EFFECT 68.73857404, TOP 70.86130279) of the same compound?
**A.** Its PXC50 is 4.83.

**Q.** With `FC1(F)CCN(c2ccccc2)CC12CCN(c1ncccn1)C2` (stereo not given) as the compound, how does the PXC50 (MAX_EFFECT 8.920187793) read?
**A.** Its PXC50 is < 4.

**Q.** What about the PXC50 (MAX_EFFECT 12.40740741) of the same compound?
**A.** The PXC50 was < 4.

**Q.** `Cc1nc(NCCO)c2c3c(sc2n1)CCC3` was tested. Which PXC50 (MAX_EFFECT 6.632653061) did it give?
**A.** The PXC50 was < 4.

**Q.** What about the PXC50 (MAX_EFFECT 7.828282828) of the same compound?
**A.** The PXC50 was < 4.

**Q.** What does the source list for `CC(=O)N1CCN(C(=O)c2ccc3ccc(N4CCN(S(C)(=O)=O)CC4)n3c2)CC1`?
**A.** PXC50 (BOTTOM 3.542001412, HILLSLOPE 2.454286416, MAX_EFFECT 62.83018868, TOP 64.11209582): 4.91; PXC50 (BOTTOM 3.854741042, HILLSLOPE 2.302398718, MAX_EFFECT 55.70776256, TOP 55.14895524): 4.97

**Q.** For `Cc1cc(C)n(C2=NC(NCCC(C)C)c3c(sc4c3CCCC4)N2)n1` (stereo not given), which PXC50 (MAX_EFFECT 4.798464491) is on record?
**A.** The PXC50 was < 4.

**Q.** And the PXC50 (MAX_EFFECT 13.23763955)?
**A.** Its PXC50 is < 4.

**Q.** `O=C(NCC1(O)CCCCC1)c1cc(=O)c2cc(F)cc(O)c2o1` was tested. Which PXC50 (MAX_EFFECT 3.03030303) did it give?
**A.** Its PXC50 is < 4.

**Q.** What about the PXC50 (MAX_EFFECT 5.182341651) of the same compound?
**A.** Its PXC50 is < 4.

**Q.** Which PXC50 (MAX_EFFECT 8.163265306) does the source give for `Cc1ccc(-c2cc(C(F)(F)F)nc(NCCN(C)C)n2)cc1` here?
**A.** The PXC50 was < 4.

**Q.** And the PXC50 (MAX_EFFECT 8.333333333)?
**A.** The PXC50 was < 4.

**Q.** With `Cc1nc(N2CCCCCC2)c2ccsc2n1` as the compound, how does the PXC50 (MAX_EFFECT 9.6) read?
**A.** The PXC50 was < 4.

**Q.** What about the PXC50 (MAX_EFFECT 10.05291005) of the same compound?
**A.** The PXC50 was < 4.

**Q.** With `Cc1cc2c(N3CCN(C)CC3)nc(-c3cccnc3)nc2s1` as the compound, how does the PXC50 (MAX_EFFECT 6.010928962) read?
**A.** The PXC50 was < 4.

**Q.** What about the PXC50 (MAX_EFFECT 7.486631016) of the same compound?
**A.** The PXC50 was < 4.

**Q.** How did the PXC50 (MAX_EFFECT 9.977324263) turn out when `Cc1ccc(N2CCC3(CN(Cc4ccncc4)CCC3(F)F)C2)nn1` (stereo not given) was run?
**A.** The PXC50 was < 4.

**Q.** What about the PXC50 (MAX_EFFECT 11.58878505) of the same compound?
**A.** The PXC50 was < 4.

**Q.** Which results are given for `CCC(CO)Nc1nc(CSc2ccccc2)nc2sc(C)c(C)c12` (stereo not given)?
**A.** PXC50 (MAX_EFFECT 23.49726776): < 4; PXC50 (MAX_EFFECT 24.06417112): < 4

**Q.** How did the PXC50 (MAX_EFFECT 10.38251366) turn out when `Cc1sc2nc(CN3CCOCC3)nc(NS(C)(=O)=O)c2c1C` was run?
**A.** Its PXC50 is < 4.

**Q.** What about the PXC50 (MAX_EFFECT 12.29946524) of the same compound?
**A.** The PXC50 was < 4.

**Q.** `Cc1nc(NC(C(=O)O)C(C)C)c2c3c(sc2n1)CCC3` (stereo not given) was tested. Which PXC50 (MAX_EFFECT 7.537688442) did it give?
**A.** The PXC50 was < 4.

**Q.** What about the PXC50 (MAX_EFFECT 7.616707617) of the same compound?
**A.** Its PXC50 is < 4.

**Q.** How did the PXC50 (MAX_EFFECT 3.723404255) turn out when `Cc1nc(N(C)CCC#N)c2c3c(sc2n1)CC(C)CC3` (stereo not given) was run?
**A.** Its PXC50 is < 4.

**Q.** What about the PXC50 (MAX_EFFECT 5.699481865) of the same compound?
**A.** Its PXC50 is < 4.

**Q.** What does the source list for `CC(=O)NCc1nnc2n1CCN(c1nc(C)nc3sccc13)CC2`?
**A.** PXC50 (MAX_EFFECT 6.527415144): < 4; PXC50 (MAX_EFFECT 9.921671018): < 4

**Q.** With `FC1(F)CCN(Cc2cccnc2)CC12CCN(c1cnccn1)C2` (stereo not given) as the compound, how does the PXC50 (MAX_EFFECT 4.081632653) read?
**A.** The PXC50 was < 4.

**Q.** And the PXC50 (MAX_EFFECT 6.355140187)?
**A.** Its PXC50 is < 4.

**Q.** Which results are given for `CCc1nc(N2CCN(c3ccccn3)CC2)c2c3c(sc2n1)CCC3`?
**A.** PXC50 (MAX_EFFECT 39.95098039): < 4; PXC50 (MAX_EFFECT 40.86538462): < 4

**Q.** `CCOCCCNc1nc(-c2ccc(C)cc2)cc(C(F)(F)F)n1` was tested. Which PXC50 (MAX_EFFECT 5.102040816) did it give?
**A.** Its PXC50 is < 4.

**Q.** What about the PXC50 (MAX_EFFECT 5.808080808) of the same compound?
**A.** The PXC50 was < 4.

**Q.** `CCN1CCN(c2nc(-c3cccc(OC)c3)cc(C(F)(F)F)n2)CC1` was tested. Which PXC50 (MAX_EFFECT 17.85714286) did it give?
**A.** The PXC50 was < 4.

**Q.** What about the PXC50 (MAX_EFFECT 18.43434343) of the same compound?
**A.** Its PXC50 is < 4.

**Q.** For `Cc1nn(C)cc1-c1cc(C(F)(F)F)nc(NC2CCCCC2)n1`, which PXC50 (MAX_EFFECT 7.049608355) is on record?
**A.** The PXC50 was < 4.

**Q.** What about the PXC50 (MAX_EFFECT 12.01044386) of the same compound?
**A.** The PXC50 was < 4.

**Q.** What does the source list for `CNC(=O)CNc1nc(C)nc2sc3c(c12)CCC3`?
**A.** PXC50 (MAX_EFFECT 7.888040712): < 4; PXC50 (MAX_EFFECT 9.319899244): < 4

**Q.** For `CC(=O)N1CCC(NC(=O)c2ccc3ccc(N4CCN(S(C)(=O)=O)CC4)n3c2)CC1`, which PXC50 (BOTTOM 2.919824671, HILLSLOPE 1.594432626, MAX_EFFECT 67.35849057, TOP 70.74594509) is on record?
**A.** Its PXC50 is 4.9.

**Q.** What about the PXC50 (BOTTOM 3.112441615, HILLSLOPE 1.895765793, MAX_EFFECT 63.92694064, TOP 65.42596591) of the same compound?
**A.** Its PXC50 is 4.95.

**Q.** With `FC1(F)CCN(Cc2ccncc2)CC12CCN(c1cccnc1)C2` (stereo not given) as the compound, how does the PXC50 (MAX_EFFECT 5.981308411) read?
**A.** The PXC50 was < 4.

**Q.** And the PXC50 (MAX_EFFECT -0.453514739)?
**A.** Its PXC50 is < 4.

**Q.** What does the source list for `NC(=O)c1ccc(Cl)cc1Cl`?
**A.** PXC50 (MAX_EFFECT 4.967602592): < 3; PXC50 (MAX_EFFECT 16.92015209): < 3

**Q.** Which results are given for `Cc1nc(N2CC[C@@H](O)C2)c2c3c(sc2n1)CCCC3`?
**A.** PXC50 (MAX_EFFECT 8.838383838): < 4; PXC50 (MAX_EFFECT 10.20408163): < 4

**Q.** How did the PXC50 (MAX_EFFECT 19.71830986) turn out when `Cc1nnc(NCC2(c3ccccc3)CCC2)c(C#N)c1C` was run?
**A.** Its PXC50 is < 4.

**Q.** What about the PXC50 (MAX_EFFECT 20.92592593) of the same compound?
**A.** The PXC50 was < 4.

**Q.** Which PXC50 (MAX_EFFECT 7.650273224) does the source give for `Cc1sc2nc(CN3CCOCC3)nc(NCCO)c2c1C` here?
**A.** Its PXC50 is < 4.

**Q.** What about the PXC50 (MAX_EFFECT 8.021390374) of the same compound?
**A.** Its PXC50 is < 4.
